aSyn 5UTR act = Activators working through SNCA 5'UTR binding (MLPCN) | alpha-synuclein 5'UTR reporter, activators screen | activity score, % (tested at 7.5 µM), hits read low | hit rate 7.1% among 300,000; in the data active = activity score below about -60%
Each line names hits and unclear results; the compound was inactive in the other large screens. The list is a sample of the results.

CC(=O)c1c(C)[nH]c(C(=O)Nc2cc(C)cc(C)c2)c1C	aSyn 5UTR act -77.6
O=C(/C=C1\NCC2c3ccccc3CCN2C1=O)c1ccccc1 (centres undefined)	aSyn 5UTR act -155.7
O=C(c1cccc(COc2ccc(Cl)cc2Cl)c1)N1CCN(c2ccccn2)CC1	aSyn 5UTR act -164
COc1ccccc1/C=C1\SC(=O)N(CCC(=O)NNC(=O)c2ccccc2Cl)C1=O	aSyn 5UTR act -74.4
Cc1ccc(N(C(=O)c2cc3ccccc3oc2=O)C2C=CS(=O)(=O)C2)cc1 (centres undefined)	aSyn 5UTR act -107
O=C(CSc1ccc(-c2ccccc2)nn1)c1cccs1	aSyn 5UTR act -94
O=C(NN=C1CCCC1)c1ccn[nH]1	aSyn 5UTR act -76.5
CC1CCN(c2nc(/C=C/c3ccccc3)nc3ccccc23)CC1	aSyn 5UTR act -87
Cc1ccc(C(=O)Cn2cnc3ccccc3c2=O)cc1C	aSyn 5UTR act -155
COc1cccc(/C=C2\CCC(C3CCCC3)C2=O)c1 (centres undefined)	aSyn 5UTR act -99
O=C(NN=C1CCN(Cc2ccccc2)CC1)c1ccccc1	aSyn 5UTR act -88
Cc1ccc2c(c1)C(c1ccncc1)=NNC(c1ccccc1)=N2	aSyn 5UTR act -127
COc1ccc(-c2cn3c(C)c(C(=O)NC(C)(C)C)sc3n2)cc1	aSyn 5UTR act -229
CCOC(=O)c1ccc(N2CN(CC)CNC2=S)cc1	none
CC(=O)c1cnc2c(-c3ccccc3)cnn2c1C	aSyn 5UTR act -68.2
O=[N+]([O-])c1cccc(NC(=S)Nc2nc(-c3ccc(Cl)cc3Cl)cs2)c1	none
COc1ccccc1N=c1oc2cc(O)ccc2cc1C(N)=O	aSyn 5UTR act -74
O=C(COc1ccccc1)Nc1ccc2c(c1)nc1n2CCSC1	aSyn 5UTR act -125
O=C(Cc1ccccc1)N/N=C/C=C/c1ccccc1[N+](=O)[O-]	aSyn 5UTR act -83
COc1ccc(-c2csc(NC3=NCCCCC3)n2)cc1	aSyn 5UTR act -91
COc1ccc(-n2cccc2/C=C2/NC(=O)N(c3cccc(Cl)c3)C2=O)cc1	aSyn 5UTR act -143
COc1cc(CNc2ccc3[nH]c(=O)[nH]c3c2)ccc1OCc1ccccc1F	aSyn 5UTR act -107
Cn1c(=Nc2ccccc2)sc2ccccc21	aSyn 5UTR act -77
CC(C)CN1C(=O)c2ccc(NC(=O)c3ccccc3F)cc2C1=O	aSyn 5UTR act -144
COc1ccc(C2C(C#N)=C(N)N(c3ccccc3)C3=C2C(=O)CCC3)cc1Cn1cc([N+](=O)[O-])cn1 (centres undefined)	none
CCCC(=O)Nc1nnc(/C=C/c2ccccc2)s1	aSyn 5UTR act -99
CC(=O)Nc1ccc2oc(-c3cc(F)c(F)cc3Cl)nc2c1	none
N/C(=N\OC(=O)c1cccc(Cl)c1)c1cccnc1	aSyn 5UTR act -114
COc1ccccc1-c1nnc2n1N=C(c1ccc(O)c(O)c1)CS2	none
COC(=O)CCN1CCc2cc(N=Nc3ccc([N+](=O)[O-])cc3)ccc21	aSyn 5UTR act -96
COC(=O)c1ccc2nc(Nc3nc4ccc(F)cc4s3)sc2c1	none
CCN(CC)S(=O)(=O)c1cccc(C(=O)N/N=C(\C)c2ccc(O)cc2O)c1	none
CC(C)(C)Nc1nc(Cl)nc(Nc2ccccc2)n1	aSyn 5UTR act -136
O=C(CSc1nnc(-c2ccccc2)o1)N1CCCC1	aSyn 5UTR act -102
Cc1cc(C(=O)CN2CCCCC2)c(C)n1-c1ccc(F)cc1	aSyn 5UTR act -129
O=C(O)c1cc(S(=O)(=O)Nc2ccc3c(c2)OCCO3)c(Cl)cc1Cl	aSyn 5UTR act -82
Cc1ccc(NC(=O)Nc2cnccn2)cc1Cl	aSyn 5UTR act -74
Cc1cc(NC(=O)c2ccc(F)cc2)no1	aSyn 5UTR act -79.0
CC(C)(C)c1cc(NCCCn2ccnc2)n2ncc(-c3ccc(Cl)cc3)c2n1	aSyn 5UTR act -109
CC(C)c1ccc(/C=N/NC(=O)CCNC(=O)c2ccccc2)cc1	aSyn 5UTR act -63
O=C(O)c1ccc(Nc2nc(-c3ccccc3)cs2)cc1	aSyn 5UTR act -113.9
COc1ccc(/C=N/Nc2ccccn2)cc1O	aSyn 5UTR act -145
O=C(Nc1ccc(-c2cn3c(n2)SCC3)cc1)c1ccco1	aSyn 5UTR act -170
c1ccc(/N=C2\N=C(Nc3ccccn3)c3ccccc32)nc1	none
N#C/C(=C/c1cccs1)c1nc2ccccc2[nH]1	aSyn 5UTR act -201
O=C(NC(=S)Nc1ccccn1)c1cccc([N+](=O)[O-])c1	aSyn 5UTR act -89
COc1cccc(Oc2ccc(C(F)(F)F)cc2N)c1	aSyn 5UTR act -104
COc1cccc(NC(=O)Nc2cccc(C)n2)c1	aSyn 5UTR act -110
Fc1ccc(NC(=S)N2N=CCC2c2ccccc2)cc1 (centres undefined)	aSyn 5UTR act -101
Cc1cs/c(=N/C(=S)Nc2ccccc2)n1C	aSyn 5UTR act -114.5
COc1ccc(/C=N/Nc2nncc3ccccc23)cc1	none
COc1ccc(C(=O)c2oc3ccccc3c2N)cc1	aSyn 5UTR act -179.2
O=C(NC1CCCCC1)c1cc2ccccc2cc1O	aSyn 5UTR act -81
CCC1(c2ccc(Cl)cc2)NC(=S)N(c2ccccc2)N1 (centres undefined)	aSyn 5UTR act -71
Cc1ccc(NC(=S)NC(=O)C2CC2)c(C)c1	aSyn 5UTR act -119
Cc1cnc(NC(=O)/C=C/c2ccc(Br)o2)s1	aSyn 5UTR act -105.6
CC1CCCCN1C(=O)CSc1nnc(-c2ccco2)o1 (centres undefined)	aSyn 5UTR act -136
COC(=O)Nc1nc2ccc(C(=O)c3ccc(F)cc3)cc2[nH]1	none
CCOC(=O)c1cnc2cc(-c3ccc(Br)cc3)nn2c1C	aSyn 5UTR act -131
Fc1cccc(CSc2nc3ccncc3[nH]2)c1	aSyn 5UTR act -80
COc1ccc(NC(=O)CSc2ccc(C)cc2)cc1	aSyn 5UTR act -149
COc1cc(NC(=O)c2c(F)cccc2F)nc(OC)n1	aSyn 5UTR act -117
Cc1cc(CN(C)C(=O)CCc2nnc(Cc3cccc(C(F)(F)F)c3)o2)on1	aSyn 5UTR act -79
O=c1cc(-c2ccccc2)c2ccc(O)cc2o1	none
COc1ccc(NC(=O)CSc2nc(SC)ns2)cc1	aSyn 5UTR act -145
Cc1ccc(Nc2n[nH]c(C)c2[N+](=O)[O-])cc1C	aSyn 5UTR act -164
COc1cc(CNc2ccc3[nH]c(=O)[nH]c3c2)ccc1OCc1ccc(Cl)cc1	aSyn 5UTR act -171
COCCCn1c(C(=O)N2CC(C)OC(C)C2)cc2c(=O)n3cccc(C)c3nc21 (centres undefined)	aSyn 5UTR act -71
O=C(Nc1ccc2oc(-c3ccccc3Cl)nc2c1)c1ncn[nH]1	aSyn 5UTR act -153.2
COc1cccc(NC(=O)Nc2ccc(C)c(Cl)c2)c1	aSyn 5UTR act -157
COc1cccc(NC(=O)c2cc3cccc(OC)c3o/c2=N\O)c1	aSyn 5UTR act -81
Cc1cccc(-c2noc(CN(C)C(=O)c3ccco3)n2)c1	aSyn 5UTR act -64.6
COc1ccc(/C=C\C(=O)Oc2cccc(/C=N/NC(=O)Cc3ccc(OC)c(OC)c3)c2)cc1	aSyn 5UTR act -87

Screens (PubChem)
